In PubChem BioAssay (EPA / NIEHS) one finds outcome data, which are given here for 13 compounds.

Structures are written as SMILES. Activity calls are given as the source filed them. Rule for the calls: active = hit-call score of the fitted dose curve at least 0.9, where 1 is the maximum; inactive = score below 0.9.

Read-out in the experiment: Matrix Metallopeptidase 9 (MMP9), MMP9 (gene 4318)
Description: BSK_BE3C_MMP9: BioMAP Diversity Plus: BE3C Assay for Matrix Metallopeptidase 9 (MMP9) Biomarker Activity (AID 2284283). As to conditions: primary human bronchial epithelial cells. As to the method:
BSK_BE3C is a cell-based, multiplexed-readout assay that uses bronchial epithelial cell, a human lung primary cell, with measurements taken at 24 hours after chemical dosing in a 96-well plate.BSK_BE3C_MMP9 is an assay component measured in the BSK_BE3C assay. It measures MMP-9 antibody related to regulation of gene expression using ELISA technology.Data from the assay component BSK_BE3C_MMP9 was analyzed at the endpoint, BSK_BE3C_MMP9, in the positive analysis fitting direction relative to DMSO as the negative control and baseline of activity. Using a type of binding reporter, gain or loss-of-signal activity can be used to understand protein changes. To generalize the intended target to other relatable targets, this assay endpoint is annotated to the 'protease' intended target family, where the subfamily is 'matrix metalloproteinase'.
The levels of cell surface (or secreted, indicated by the prefix "s") biomarker endpoints were measured by ELISA. Overt cytotoxicity to cells in confluent adherent cultures (all systems other than the BT system) was assessed by measuring total protein levels using sulforhodamine B (SRB) staining in parallel cultures at the time of biomarker measurements, indicated as SRB endpoints. For proliferation assays for adherent cell types, individual cell types are cultured at sub-confluence and relative cell numbers quantified by SRB staining at time points optimized for each system (48 h: 3C and CASM3C systems; 72 h: BT and HDF3CGF systems; 96 h: SAg system). SRB was performed by staining cells with 0.1% SRB after fixation with 10% TCA and reading wells at 560 nm.Viability and proliferation of PBMC (T cells) was quantified by Alamar Blue reduction for the SAg and BT systems. For PBMC viability (referred to as PBMC Cytotoxicity within the assay endpoint names), cells were plated (75,000/well in a 96-well plate) and then chemical samples added for 1 h before addition of activators, SEB and TSST-1 (20 ng/mL final concentration each). Cells were incubated for 90 h. Then, Alamar Blue (20 uL/well) (Invitrogen, Cat DAL1100) was added for 6 h, and the plates were read with a fluorescence microplate reader at 546/580 nm (excitation/emission). For PBMC proliferation, cells were plated and activated as above but incubated for only 16 h prior to addition of Alamar Blue. Plates were read after 6 h.
For `CC(C)(CO)CO`, the result was inactive. The same measure for `CC(=O)c1ccc(C)cc1`: “inactive”; for `CCCCN(CCO)CCO`: “inactive”; for `C=C(F)C(=O)OC(C(F)(F)F)C(F)(F)F`: “inactive”. With `C=C(C)C(=O)OCCC(F)(F)C(F)(F)C(F)(F)C(F)(F)C(F)(F)C(F)(F)C(F)(F)C(F)(F)F`, the result was inactive. In the case of `CCCO[Si](OCCC)(OCCC)OCCC` it was “inactive”; in that of `O=C(O)C(F)(F)C(F)(F)C(F)(F)C(F)(F)C(F)(F)C(F)(F)C(F)(F)C(F)F`, “inactive”; in that of `O=S(=O)(O)C(F)(F)C(F)(F)OC(F)(F)C(F)(F)F`, “inactive”. In the case of `OCC(F)(OC(F)(F)C(F)(OC(F)(F)C(F)(F)C(F)(F)F)C(F)(F)F)C(F)(F)F` (stereo not drawn) it was “inactive”.

Regarding `CCn1cc(C(=O)O)c(=O)c2ccc(C)nc21`, the result was inactive.

In the case of `CC(C)CCCC(C)(C)O`, the outcome was inactive. For `O=C(O)C(F)(F)OC(F)(F)C(F)(F)OC(F)(F)C(F)(F)C(F)(F)C(F)(F)F`, the outcome was inactive. In the case of `c1ccc(OCCOc2ccccc2)cc1`, the result was inactive.
